# Only some compounds are listed: those with a hit (about 2.3% of all), similar ones and a draw of the others.
# CHRM1 PAM: human CHRM1 positive allosteric modulation. P11229. CHO-K1 hM1, Fluo-8 calcium fluorescence, ACh EC20; 0% = ACh EC20, 100% = maximal ACh. activation, % at 3 µM. hit rate 0.088% among 360,000. AID 588819; in the data active means activation above about 19%, passing the limit was not always enough
# Target sequence (P11229 whole entry, looked up): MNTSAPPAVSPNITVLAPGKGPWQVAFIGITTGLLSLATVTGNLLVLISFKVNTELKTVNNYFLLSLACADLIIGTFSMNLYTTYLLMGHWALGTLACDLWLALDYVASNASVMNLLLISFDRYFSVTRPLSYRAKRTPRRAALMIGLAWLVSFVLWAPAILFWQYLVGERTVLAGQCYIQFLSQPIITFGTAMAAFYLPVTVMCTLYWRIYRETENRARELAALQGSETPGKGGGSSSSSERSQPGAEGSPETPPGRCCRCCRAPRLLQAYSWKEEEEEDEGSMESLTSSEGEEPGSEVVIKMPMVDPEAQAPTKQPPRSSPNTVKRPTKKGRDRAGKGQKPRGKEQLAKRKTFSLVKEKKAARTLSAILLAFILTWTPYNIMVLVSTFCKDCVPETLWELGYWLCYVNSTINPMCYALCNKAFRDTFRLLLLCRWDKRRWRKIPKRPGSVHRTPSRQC
# M1 ag parental: M1 agonist counterscreen hit in parental CHO-K1 cells; Fluo-8 calcium fluorescence; scaled to maximal ATP response, vehicle zero; activation, % at 3 µM; hit rate 0.48% among 360,000; in the data active means activation above about 15%;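 further: untransfected CHO-K1 host cells lacking M1 receptor as counterscreen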
# CHO-K1 Ca antag: M1 antagonist counterscreen hit in parental CHO-K1 cells; hit rate 0.6% among 360,000; ATP-induced calcium, Fluo-8 fluorescence; AID 602250; inhibition, % at 3 µM;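 active means inhibition above a per-plate cutoff, the plate's mean sample inhibition plus 3 SD, cut at about 24% in these data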;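 further: 0% = DMSO plus EC80 ATP and 100% = DMSO alone without ATP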
# CHRM1 antagonist: antagonists of human M1 muscarinic receptor. CHO-K1 hM1, Fluo-8 calcium fluorescence, ACh EC80 antagonist. inhibition, % at 3 µM. hit rate 1.3% among 360,000. AID 588852;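 active means percent inhibition above its own plate's cutoff, namely the mean of that plate's compound wells plus 3 SD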;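 further: peak over basal fluorescence ratio during 140 s after agonist addition; 0% = ACh EC80 plus DMSO and 100% = DMSO alone without agonist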
# M1 PAM parental: nonselective activator or artifact in parental CHO-K1 calcium assay | ATP EC20, Fluo-8 calcium fluorescence; 0% at ATP EC20, 100% at ATP max | activation, % at 3 µM | hit rate 0.02% among 360,000;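 active means activation above the run cutoff, the mean activation of all test compounds plus 3 SD, cut at about 40% in these data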;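 further: peak over basal fluorescence ratio in a 140 s read after ATP addition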
# M1 ag: agonists of human M1 muscarinic receptor; P11229; CHO-K1 hM1, Fluo-8 calcium fluorescence, agonist mode; 0% DMSO, 100% acetylcholine EC100; activation, % at 3 µM; hit rate 0.33% among 360,000; AID 588814;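 active means activation above the run's mean compound activation plus 3 SD, cut at about 16% in these data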;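 further: peak over basal fluorescence ratio within a 140 s kinetic read after compound addition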
# * hit, by the source's call.
SMILES,CHRM1 PAM,M1 ag parental,CHO-K1 Ca antag,CHRM1 antagonist,M1 PAM parental,M1 ag
c1ccc(C[n+]2ccc3ccccc3c2)cc1,-12.5,0.0,16.8,25.2,-14.0,-7.3
COc1ccc(NS(=O)(=O)c2ccc(N3CCCCC3)c(NC(=O)C(C)NC(N)=O)c2)cc1 (stereo unspecified),4.1,1.2,-10.1,1.3,12.6,-1.1
CCN(CC)S(=O)(=O)c1cccc(NC(=O)COC(=O)c2ccc(Br)o2)c1,-8.5,25.3*,6.2,11.0,0.0,-0.6
Cc1cccc(N2Cc3ccc(Br)cc3C2)c1,9.3,0.6,-4.0,-20.2,7.0,-1.9
CN(C(=O)CCc1ccccc1F)C1CCCN(Cc2ccccc2F)C1 (stereo unspecified),-9.5,0.1,-9.4,7.5,6.3,-8.7
Cc1ccc2cc(CN(Cc3cccs3)Cc3nnnn3CC3CCCO3)c(=O)[nH]c2c1 (stereo unspecified),4.3,3.3,-22.3,-1.7,21.8,-3.9
O=C(c1cccc(N2C(=O)c3ccccc3C2=O)c1)N1CCCCCC1,1.7,1.0,-5.8,0.7,2.0,-3.2
FC(F)Sc1ccc(NC(=S)NC2CCCCC2)cc1,-10.4,12.0,8.2,17.6,4.0,-0.9
CCCCCn1c(=O)[nH]c2cc(C(=O)N3CCN(C(=O)OCC)CC3)ccc2c1=O,-32.4,-0.5,-8.4,49.4*,-23.7,-11.7
O=C(NCC1CCCO1)c1ccc2c(c1)N(Cc1ccccc1)C(=O)CS2 (stereo unspecified),-20.9,1.2,-2.7,45.1*,-6.6,-5.3
Cc1cccc(N2CCN(C(=O)C3CCN(S(=O)(=O)c4cccc5cccnc45)CC3)CC2C)c1 (stereo unspecified),-19.6,7.7,10.9,25.8,6.8,-0.6
COc1ccc2c(c1OC)C(=O)N1c3ccccc3C(=O)N(c3ccccc3F)C21 (stereo unspecified),-11.5,6.5,9.1,38.8*,13.4,3.2
CC1(c2ccc(OC(F)F)cc2)NC(=O)N(CC(=O)Nc2ccc(OC(F)F)cc2)C1=O (stereo unspecified),-2.8,32.9*,27.6*,28.5*,8.3,36.1*
Cc1ccc(C)c(N2CCN(C(=O)c3ccc(CS(=O)(=O)c4ccccc4C)o3)CC2)c1,-3.8,3.3,24.6*,18.3,-8.4,-0.6
O=C(c1ccc2c(=O)n3c(nc2c1)CCCCC3)N1CCN(C(c2ccccc2)c2ccccc2)CC1,-33.9,-0.4,-29.4,78.9*,10.8,-14.3
CCOC(=O)c1ccc2c(c1)nc(C1CCN(S(=O)(=O)c3cccs3)CC1)n2CC,-22.7,15.5*,-5.6,15.5,3.0,-4.5
COc1ccc(CNC(=O)c2cccc3c(-c4cccnc4)coc23)cc1OC,-16.8,15.2*,27.7*,33.9*,-8.1,4.4
Cc1ccc(CN2CCC(c3cc(-c4cccs4)n[nH]3)CC2)cc1,-36.8,2.5,-0.1,31.3*,14.0,-15.4
